# G9a inh – qHTS Assay for Inhibitors of Histone Lysine Methyltransferase G9a; G9a H3K9 monomethylation, AlphaScreen, 2 h; Potency, µM (top dose mostly 102 µM), inactives show at the top dose activity, negative = inhibition, usual class: inhibitors; actives 8.8% (n = 350,000); further: potency means the concentration at half of the fitted maximal effect; on the % scale 0 is the no-effect control and ±100 the full control effect; nearly all actives have a fitted effect of over 75% in size
#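 Chemiluminescent proximity detection of H3K9 monomethylation, read after 10 min bead incubation in the dark. Reaction: 20 nM G9a, 500 nM biotin-H3K9 peptide, 20 uM SAM cofactor, 2 h, room temperature, following 15 min enzyme-compound preincubation.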
# Sfp PPTase inh – qHTS Assay for Inhibitors of Bacillus subtilis Sfp phosphopantetheinyl transferase (PPTase); actives 3.5% (n = 310,000); 4'-phosphopantetheinyl transferase ffp (Bacillus subtilis), Q9F4F7; AID 1490, 2009; Potency, µM, for the others: largest response in the series, negative = inhibition, usual class: inhibitors; Biochemical Sfp PPTase activity, qHTS;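 further: the enzyme is Sfp with the accession as filed and its product quenches rhodamine fluorescence; potency means the concentration at half of the fitted maximal effect; 0% = enzyme reaction without inhibitor and -100% = no enzyme wells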
#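 After 15 min at room temperature with compound, 15 nM Sfp received 5 uM rhodamine-CoA plus 12.5 uM BHQ-2-ybbR (50 mM Hepes pH 7.6, 10 mM MgCl2). Rate came from the fluorescence difference over 30 min, ex 525/em 598 nm.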
# JMJD2A Tudor inh – qHTS Assay for Inhibitors of JMJD2A-Tudor Domain; Lysine-specific demethylase 4A (Homo sapiens), O75164; AlphaScreen JMJD2A-Tudor / H3K4me3 peptide binding; Potency, µM (titrated, usually from 114 µM), inactives show at the highest dose activity change, negative = inhibition, hits mostly inhibitors; actives 4.4% (n = 390,000); further: potency means the concentration at half of the fitted maximal effect; on the % scale 0 is the no-effect control and ±100 the full control effect; nearly all actives have a fitted effect of over 50% in size
# L3MBTL1 inh-1 – qHTS Assay for the Inhibitors of L3MBTL1. Potency, µM (series often up to 57.1 µM), for inactives: top-dose activity, negative = inhibition, hits mostly inhibitors. AlphaScreen L3MBTL1–H3K9me1 peptide binding. actives 0.66% (n = 230,000). Lethal(3)malignant brain tumor-like protein 1 (Homo sapiens), Q9Y468; further: potency means the concentration at half of the fitted maximal effect; on the % scale 0 is the no-effect control and ±100 the full control effect; nearly all actives have a fitted effect of over 60% in size
# Target sequence (Q9Y468 whole entry, looked up): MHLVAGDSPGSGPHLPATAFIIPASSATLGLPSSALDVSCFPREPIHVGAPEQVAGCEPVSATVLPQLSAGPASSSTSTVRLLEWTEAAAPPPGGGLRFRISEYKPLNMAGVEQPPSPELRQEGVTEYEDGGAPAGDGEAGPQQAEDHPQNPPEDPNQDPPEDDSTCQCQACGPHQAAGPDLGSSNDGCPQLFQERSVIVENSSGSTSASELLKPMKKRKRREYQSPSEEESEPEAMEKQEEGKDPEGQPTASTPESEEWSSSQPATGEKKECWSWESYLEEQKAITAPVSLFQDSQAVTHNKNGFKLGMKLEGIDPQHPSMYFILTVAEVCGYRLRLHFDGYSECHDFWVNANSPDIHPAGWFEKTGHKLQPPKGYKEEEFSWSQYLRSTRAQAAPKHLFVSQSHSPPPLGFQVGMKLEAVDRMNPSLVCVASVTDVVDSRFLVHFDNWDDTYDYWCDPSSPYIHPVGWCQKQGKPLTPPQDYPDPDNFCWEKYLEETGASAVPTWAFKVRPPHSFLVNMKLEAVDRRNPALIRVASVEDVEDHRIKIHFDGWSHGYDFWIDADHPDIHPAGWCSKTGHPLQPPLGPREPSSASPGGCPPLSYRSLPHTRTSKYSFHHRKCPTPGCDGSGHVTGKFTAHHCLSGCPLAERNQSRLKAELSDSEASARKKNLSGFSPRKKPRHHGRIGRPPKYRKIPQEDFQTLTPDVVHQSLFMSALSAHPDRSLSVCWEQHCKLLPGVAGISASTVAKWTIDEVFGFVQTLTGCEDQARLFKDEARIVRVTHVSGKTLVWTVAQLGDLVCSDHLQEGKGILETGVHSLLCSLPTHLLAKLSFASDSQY
#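 L3MBTL1 50 nM + b-AHA-H3(1-15)K9me1 75 nM, 30 min RT; compound added, 30 min RT; streptavidin donor/Ni-chelate acceptor beads 10 ug/mL each final, 30 min RT dark; AlphaScreen read.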
# BAZ2B inh – qHTS Assay for Inhibitors of BAZ2B; Bromodomain adjacent to zinc finger domain protein 2B (Homo sapiens), Q9UIF8; AlphaScreen BAZ2B-H3K14Ac peptide displacement; Potency, µM (titrated, usually from 114 µM), for the others: top-dose activity change, negative = inhibition, most hits filed as inhibitors; actives 4.4% (n = 360,000); further: potency means the concentration at half of the fitted maximal effect; on the % scale 0 is the no-effect control and ±100 the full control effect; nearly all actives have a fitted effect of over 60% in size
#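 Complex of BAZ2B and biotin-H3K14Ac (50 nM apiece) forms over 30 min at RT, then faces library compounds up to 110 uM for another 30 min; AlphaScreen beads added, 20 min dark incubation, luminescence read.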
# HP1b binding inh – HTS for Inhibitors of HP1-beta Chromodomain Interactions with Methylated Histone Tails | Chromobox protein homolog 1 (Homo sapiens), P83916 | AlphaScreen HP1-beta / biotin-H3K9me3 peptide binding | Potency, µM (top dose mostly 114 µM), without a hit: at the highest dose activity change, negative = inhibition, actives largely listed as inhibitors | actives 0.56% (n = 390,000); further: potency means the concentration at half of the fitted maximal effect; nearly all actives have a fitted effect of over 70% in size
#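 HP1-beta protein (50 nM final) preincubated 30 min at room temperature with biotinylated H3(1-18)K9me3 peptide (50 nM) in PBS pH 7.4, 0.01% Tween-20, then compound added for 30 min. AlphaScreen streptavidin donor/nickel chelate acceptor beads (10 ug/mL final), 30 min dark, luminescence read.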
# L3MBTL1 inh-2 – qHTS Assay for the Inhibitors of L3MBTL1: Hit Validation; shares compounds with L3MBTL1 inh-1; Potency, µM, actives largely listed as inhibitors; L3MBTL1 methyl-lysine binding inhibition, biochemical qHTS; actives 91% (n = 500); further: potency means the concentration at half of the fitted maximal effect; nearly all actives have a fitted effect of over 70% in size
# L3MBTL1 ctr – qHTS Assay for the Inhibitors of L3MBTL1: Hit Validationin AlphaScreen Counterscreen; shares compounds with L3MBTL1 inh-1; AlphaScreen counterscreen, signal inhibition; Potency, µM (doses to about 57.1 µM), without a hit: top-dose activity change, negative = inhibition, usual class: inhibitors; 500 tested, under 10 active; AID 602224, 2012; further: potency means the concentration at half of the fitted maximal effect; 0% is about no effect
# ME-1 growth – qHTS Assay for Compounds Blocking the Interaction Between CBF-beta and RUNX1 for the Treatment of Acute Myeloid Leukemia: ME-1 cellular proliferation; shares compounds with BAZ2B inh; ME-1 cell proliferation, ATP luminescence, 48 h; Potency, µM (top dose mostly 56.1 µM), for the others: at the highest dose activity change, negative = inhibition, most hits filed as inhibitors; actives 20% (n = 140)
# * marks the source's active call; other numbers are inactive results; ? = inconclusive; nt = not tested or not shown; [ ] = remark or other dose. A selection: hits, their analogues and other compounds. The true share with any hit is near 12%. The call rests on the fitted dose curve; in most records, active means well fitted curve in the direction sought with a large enough effect; inconclusive means small, poorly fitted or top-dose-only effect, or another doubt; inactive means no such curve, though single readings can be large; an effect the other way counts as inactive or inconclusive.
SMILES,G9a inh,Sfp PPTase inh,JMJD2A Tudor inh,L3MBTL1 inh-1,BAZ2B inh,HP1b binding inh,L3MBTL1 inh-2,L3MBTL1 ctr,others
CCOC(=O)c1cc2c(=O)n3ccccc3nc2n(Cc2ccco2)c1=NC(=O)c1cc(C)cc(C)c1,-5%[59 µM],nt,10%,nt,13%,14%,nt,nt,
C=CCNC(=O)N1CCc2nc(CCCC)c3c(c2C1)CO[C@@H](C)C3,nt,0%,nt,nt,nt,nt,nt,nt,
O=c1nc(N2CCCC2)nc(Nc2ccccc2)[nH]1,-7%[12.7 µM],9%,-25%,9%,3%,6%,nt,nt,
COc1cccc(=O)c2c(C)n(-c3ccc(C(=O)O)cc3)c(C)c12,?,4.5µM*,-29%,25µM*,?,-16%,21*,-15%,
COc1cc(CCC(=O)Nc2c(C(=O)N3CCN(c4ccccc4OC)CC3)oc3ccccc23)on1,nt,1%,?,nt,?,21%,nt,nt,
Cc1cccc(C)c1NC(=O)CSc1nnc(-c2ccco2)c(-c2ccco2)n1,19%[0.501 µM],11µM*,25µM*,2.8µM*,2.5µM*,50µM*,2.7*,-29%,
COc1ccc(CNCC(O)(c2ccc(F)cc2)c2ccc(F)cc2)cc1OC,16%,-1%,-24%,nt,-11%,44%,nt,nt,
CCN(CC(=O)Nc1ccc(NC(C)=O)cc1)C(=O)c1cccc(-n2cccc2)c1,50µM*,nt,-32%,28µM*,50µM*,?,21*,9%,
c1ccc(CN2CCN(Cc3c[nH]c4ccccc34)CC2)cc1,-40%,10%,-22%,nt,-34%,-2%,nt,nt,
COCCn1c(C)cc(C(=O)COC(=O)c2cc3c(s2)CCC3)c1C,45µM*,2%,35µM*,10µM*,40µM*,?,6.7*,?,
CN(CCC#N)C(=O)COC(=O)c1c2c(nc3ccccc13)/C(=C/c1ccco1)CC2,22µM*,-75%,89µM*,10µM*,45µM*,?,2.1*,?,
CCOC(=O)c1[nH]c2c(c1C)C(=O)CC(c1ccco1)C2 (stereo not drawn),?,25µM*,56µM*,32µM*,45µM*,-15%,21*,7%,
CCCCCN=c1ccn(Cc2ccccc2)c2ccccc12,nt,-4%,nt,nt,nt,nt,nt,nt,
Cc1ccc(C(CCN(Cc2ccccc2)C(=O)c2ccco2)c2ccco2)cc1 (stereo not drawn),50µM*,40µM*,20µM*,25µM*,32µM*,-5%,21*,-3%,
CCOc1cc(OCC)c(C(=O)CCC(=O)O)cc1OCC,?,29%,nt,nt,nt,nt,nt,nt,
Cc1ccc(C)c(/C(O)=C2/C(=O)C(=O)N(CCN3CCOCC3)C2c2ccco2)c1 (stereo not drawn),?,10%,79µM*,25µM*,22µM*,?,11*,6%,
N=C1/C(=C\c2ccc(-c3cccc(Cl)c3)o2)C(=O)N=C2SC=C(c3ccccc3)N12,45µM*,6.3µM*,?,35µM*,?,?,27*,?,
O=C(Nc1cccc(C(=O)N2CCOCC2)c1)c1ncn[nH]1,-43%[59 µM],-7%,28µM*,28µM*,20µM*,8%,21*,?,
Nc1ccc(Nc2ccccc2)c(S(=O)(=O)O)c1,45µM*,4%,?,16µM*,56µM*,-2%[57 µM],2.7*,?,
COc1ccc(CNC(=O)c2ccc(-c3nc(CSc4ccccc4)c(C)o3)cc2)cc1OC,-4%[59 µM],nt,-1%,nt,-24%,38%,nt,nt,
Nc1ccc2nc(-c3ccccn3)[nH]c2c1,?,5%,?,28µM*,45µM*,25%,7.5*,?,
CCCCc1nc2c(c3c1C[C@H](C)OC3)CN(C(=O)c1ccco1)CC2,nt,-2%,nt,nt,nt,nt,nt,nt,
CC(=O)Oc1cc2cccc(OC(C)=O)c(=O)c2c(OC(C)=O)c1OC(C)=O,2.8µM*,-20%,8.9µM*,0.35µM*,1.6µM*,?,1.5*,-11%,ME-1 growth=?
COC(=O)C[C@H]1c2ccccc2C2=C(C[C@@H](C)[C@H]3C(=O)NC(=O)[C@@H]23)N1C(=O)OC,nt,-7%,nt,nt,nt,nt,nt,nt,
O=C(O)c1cccc(-c2ccc(/C=c3/sc4nc5ccccc5n4c3=O)o2)c1,7.9µM*,?,22µM*,3.5µM*,25µM*,?,2.7*,50%,
CN(C)C1C(=O)C(C(N)=O)=C(O)[C@@]2(O)C(=O)C3=C(O)c4c(O)ccc(Cl)c4C(O)[C@H]3C[C@@H]12 (stereo partly drawn),-28%[2.33 µM],5%,nt,nt,nt,nt,nt,nt,
Cc1cc(C)c2c(CC(=O)Nc3c(C(=O)c4ccc(F)cc4)oc4ccccc34)coc2c1,6%[59 µM],nt,-22%,nt,-6%,58%,nt,nt,
CCc1ccccc1NC(=O)CSc1ccsc1[N+](=O)[O-],?,-11%,?,28µM*,50µM*,-22%,24*,-3%,
Cc1ccc(NC(=O)CN2C(=O)N/C(=C/c3cccn3-c3ccc(C(=O)O)cc3)C2=O)cc1,8.9µM*,50µM*,3.2µM*,2.2µM*,4µM*,2.8µM*,0.47*,?,
CC(C)Oc1ccc(CNC(=O)C2CCN(C(=O)N3CC(C)Oc4ccccc43)CC2)cc1 (stereo not drawn),?,nt,-5%,nt,-7%,26%,nt,nt,
